High-throughput results deposited in PubChem by National Center for Advancing Translational Sciences (NCATS).
Compounds with a hit are over-represented: about 10% of the library has one in this group of screens.
Six1-Eya2 inh – inhibitors of human Six1/Eya2 interaction. Q15475+O00167. AlphaScreen GST-Six1/His-Eya2 binding, biochemical; hits give low values. activity change, % (no concentration beside the values). 0.56% of 360,000 active; in the data active means activity change below about -65%; inconclusive means mostly about -30% to -63%; further: on the % scale 0 is the no-effect control and ±100 the full control effect
Target sequence (O00167 whole entry, looked up): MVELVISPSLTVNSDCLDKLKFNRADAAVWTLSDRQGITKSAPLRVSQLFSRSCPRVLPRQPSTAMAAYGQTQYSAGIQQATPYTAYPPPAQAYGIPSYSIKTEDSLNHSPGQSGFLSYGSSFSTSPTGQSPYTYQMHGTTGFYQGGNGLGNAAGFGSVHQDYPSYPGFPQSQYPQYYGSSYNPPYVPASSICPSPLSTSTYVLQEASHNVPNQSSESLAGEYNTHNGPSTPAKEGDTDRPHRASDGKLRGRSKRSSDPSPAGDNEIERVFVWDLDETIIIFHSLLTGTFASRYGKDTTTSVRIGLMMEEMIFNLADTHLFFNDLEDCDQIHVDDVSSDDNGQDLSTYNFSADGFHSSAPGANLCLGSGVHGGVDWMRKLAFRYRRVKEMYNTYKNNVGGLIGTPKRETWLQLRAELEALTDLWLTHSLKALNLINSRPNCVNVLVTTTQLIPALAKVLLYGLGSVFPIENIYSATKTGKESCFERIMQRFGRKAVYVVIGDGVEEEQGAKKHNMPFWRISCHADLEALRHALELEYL
Target sequence (Q15475 whole entry, looked up): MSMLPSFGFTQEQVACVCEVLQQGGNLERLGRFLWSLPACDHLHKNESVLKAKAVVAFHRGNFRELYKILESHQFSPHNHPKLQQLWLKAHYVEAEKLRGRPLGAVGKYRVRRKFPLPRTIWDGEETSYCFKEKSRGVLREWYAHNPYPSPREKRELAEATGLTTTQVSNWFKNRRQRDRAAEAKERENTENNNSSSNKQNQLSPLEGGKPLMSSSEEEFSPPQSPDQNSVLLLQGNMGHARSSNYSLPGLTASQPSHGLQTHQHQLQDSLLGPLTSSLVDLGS
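AlphaScreen with GST-Six1 and His-Eya2 (5X mix: 250 nM and 500 nM), glutathione donor and nickel acceptor beads; buffer 50 mM Tris pH 8.0, 300 mM NaCl, 1 mM TCEP; 1 h at 37 C in the dark.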
HP1b binding inh – inhibitors of HP1-beta chromodomain binding to methylated histone tails. P83916. AlphaScreen HP1-beta / biotin-H3K9me3 peptide binding. Potency, µM (top dose mostly 114 µM), for inactives: at the highest dose activity change, negative = inhibition, most hits filed as inhibitors. 0.56% of 390,000 active; further: potency means the concentration at half of the fitted maximal effect; nearly all actives have a fitted effect of over 70% in size
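HP1-beta protein (50 nM final) preincubated 30 min at room temperature with biotinylated H3(1-18)K9me3 peptide (50 nM) in PBS pH 7.4, 0.01% Tween-20, then compound added for 30 min. AlphaScreen streptavidin donor/nickel chelate acceptor beads (10 ug/mL final), 30 min dark, luminescence read.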
BAZ2B inh – BAZ2B (human) inhibition; Q9UIF8; AlphaScreen BAZ2B-H3K14Ac peptide displacement; Potency, µM (series often up to 114 µM), for inactives: at the top dose activity change, negative = inhibition, actives largely listed as inhibitors; 4.4% of 360,000 active; AID 504333; further: potency means the concentration at half of the fitted maximal effect; on the % scale 0 is the no-effect control and ±100 the full control effect; nearly all actives have a fitted effect of over 60% in size
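BAZ2B (50 nM) with biotin-H3(5-23)K14Ac peptide (50 nM) in PBS pH 7.4, 0.01% Tween-20, preformed 30 min, then compound 30 min at room temperature; top concentration 110uM. AlphaScreen streptavidin donor/nickel chelate acceptor beads (10 ug/mL final), 20 min dark, signal read.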
CtBP-E1A blk – blocks the CtBP interaction with E1A. AlphaScreen GST-E1A/His-CtBP binding, 1536-well; hits give low values. 0.49% of 340,000 active. activity change, % (concentration not given with the values). AID 651724; in the data active means activity change below about -65%; inconclusive means mostly about -30% to -63%; further: on the % scale 0 is the no-effect control and ±100 the full control effect
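GST-E1A and His-tagged CtBP (125 nM each as 5X stock) were preincubated with pin-transferred compound for 2 h at 37 °C in the dark, then glutathione donor and nickel acceptor beads were added for 1 h before AlphaScreen reading.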
G9a inh – G9a (human) methyltransferase inhibition. G9a H3K9 monomethylation, AlphaScreen, 2 h. Potency, µM (top dose mostly 102 µM), for the others: top-dose activity, negative = inhibition, actives largely listed as inhibitors. 8.8% of 350,000 active. AID 504332; further: potency means the concentration at half of the fitted maximal effect; on the % scale 0 is the no-effect control and ±100 the full control effect; nearly all actives have a fitted effect of over 75% in size
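Methyltransferase reactions run at room temperature for 2 h (20 nM enzyme, 500 nM biotin-H3K9 peptide, 20 uM SAM) after a 15 min compound preincubation; product detected by AlphaScreen beads and anti-H3K9me1 antibody.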
JMJD2A Tudor inh – JMJD2A Tudor domain (human) inhibition; AlphaScreen JMJD2A-Tudor / H3K4me3 peptide binding; 4.4% of 390,000 active; Potency, µM (top dose mostly 114 µM), inactives show at the top dose activity change, negative = inhibition, actives largely listed as inhibitors; further: potency means the concentration at half of the fitted maximal effect; on the % scale 0 is the no-effect control and ±100 the full control effect; nearly all actives have a fitted effect of over 50% in size
The depositor's hits bear a star; ! = a repeat was not active; [ ] = dose if it differs, or a comment. Unless noted, the call rests on the fitted dose curve; in most records, active means well fitted inhibition curve with a large enough effect; inconclusive means small, poorly fitted or top-dose-only effect; inactive means no such curve, though single readings can be large or run the other way.

For COc1ccc(N2CCN(C(=O)C3CC(O)CN3S(=O)(=O)c3ccc([N+](=O)[O-])cc3)CC2)cc1 (stereo not drawn) the results were Six1-Eya2 inh -0.2, HP1b binding inh 25.4%, BAZ2B inh -11.0%, CtBP-E1A blk 3.2, G9a inh 44.7µM* and JMJD2A Tudor inh -10.3%[57.1 µM].
COc1ccc(CC2C(=O)OC(C)(C)OC2=O)cc1 was read as Six1-Eya2 inh 6.4, HP1b binding inh 15.6%, BAZ2B inh -7.7%, CtBP-E1A blk 2.6, G9a inh 39.8µM* and JMJD2A Tudor inh 35.5µM*.
Nc1ccc2c(c1)C(=O)c1ccccc1C2=O was read as Six1-Eya2 inh -13.9, HP1b binding inh 0.5%, BAZ2B inh -27.8%, CtBP-E1A blk -18.4, G9a inh inconclusive and JMJD2A Tudor inh -26.2%.
For CCOc1ccccc1NC(=O)Cn1c(=O)n(-c2ccccc2)c(=O)c2c1c1cc(C)ccc1n2C the results were HP1b binding inh 40.3%, BAZ2B inh -2.7%, G9a inh inconclusive and JMJD2A Tudor inh -2.8%.
Screening Fc1cccc(NC(=S)NNc2ccccc2)c1 returned Six1-Eya2 inh 0.9, HP1b binding inh inconclusive, BAZ2B inh 39.8µM*, CtBP-E1A blk -8.3, G9a inh 50.1µM* and JMJD2A Tudor inh 56.2µM*.
O=S(=O)(Nc1cccc2nsnc12)c1ccccc1 was read as Six1-Eya2 inh -3.8, HP1b binding inh 7.4%, BAZ2B inh 3.3%, CtBP-E1A blk -7.0, G9a inh -2.0%[59 µM] and JMJD2A Tudor inh -19.2%.
CN(C(=S)Nc1ccc(Oc2ccccc2)cc1)c1ccc(O)cc1 was read as Six1-Eya2 inh -5.3, HP1b binding inh 17.8µM*, BAZ2B inh inconclusive, CtBP-E1A blk -20.8, G9a inh 1.26µM* and JMJD2A Tudor inh 56.2µM*.
For COCCNC(=S)N(CCc1c(C)[nH]c2ccc(F)cc12)Cc1ccco1 the results were Six1-Eya2 inh -7.1, HP1b binding inh -4.7%, BAZ2B inh 70.8µM*, G9a inh inconclusive and JMJD2A Tudor inh -35.1%.
`COCc1nnc(NC(=O)c2ccccc2[N+](=O)[O-])s1` gave Six1-Eya2 inh 0.0, HP1b binding inh 3.3%, BAZ2B inh 6.4%, CtBP-E1A blk 11.7, G9a inh 20µM* and JMJD2A Tudor inh -9.1%.
Screening CCCSc1ncc(Cl)c(C(=O)NCc2ccc(C)cc2)n1 returned HP1b binding inh 37.7%, BAZ2B inh 4.8%, G9a inh 14.6%[59 µM] and JMJD2A Tudor inh 1.0%.
For COc1ccccc1CN1CCN(Cc2nc(-c3ccc(C)cc3)oc2C)CC1 the results were Six1-Eya2 inh -12.4, HP1b binding inh 16.6%, BAZ2B inh -33.1%, CtBP-E1A blk -20.0, G9a inh 20.7% and JMJD2A Tudor inh inconclusive.
Screening Cc1ccc(NC(=O)CNCc2ccccc2)cc1Br returned Six1-Eya2 inh 4.9, HP1b binding inh inconclusive, BAZ2B inh 50.1µM*, CtBP-E1A blk 1.1, G9a inh 7.94µM* and JMJD2A Tudor inh 0.794µM*.
Screening CN(C)S(=O)(=O)c1ccc(C(=O)Nc2c(C(=O)Nc3ccc(F)cc3)oc3ccccc23)cc1 returned HP1b binding inh 28.7%, BAZ2B inh -14.0%, G9a inh -28.1%[59 µM] and JMJD2A Tudor inh -10.3%.
For C/C(CC1(O)C(=O)Nc2ccccc21)=N\O (stereo not drawn) the results were Six1-Eya2 inh 10.8, HP1b binding inh 19.2%, BAZ2B inh -13.3%, CtBP-E1A blk -2.7, G9a inh -3.2%[59 µM] and JMJD2A Tudor inh -11.3%.
Screening O=C(Nc1cccc(Cl)c1)c1c(NC(=O)C(F)(F)F)sc2c1CCCC2 returned HP1b binding inh inconclusive, BAZ2B inh 50.1µM*, G9a inh 3.98µM* and JMJD2A Tudor inh 79.4µM*.
`Cc1ccc(N(Cc2cc(=O)[nH]c3ccccc23)C(=O)C(C)C)c(C)c1` gave Six1-Eya2 inh 16.2, HP1b binding inh 56.0%, BAZ2B inh 24.3%, CtBP-E1A blk -4.4, G9a inh inconclusive and JMJD2A Tudor inh -18.2%.
Screening CCC(C)CCCCCCCCCCC(=O)O (stereo not drawn) returned Six1-Eya2 inh -9.0, HP1b binding inh 57.7%, CtBP-E1A blk 4.8 and JMJD2A Tudor inh 50.1µM*.
For Cc1cccc(C)c1NC(=O)Cn1c(=O)n(Cc2ccc3c(c2)OCO3)c(=O)c2oc3ccccc3c21 the results were HP1b binding inh 47.6%, BAZ2B inh -1.2%, G9a inh -5.1%[59 µM] and JMJD2A Tudor inh -1.5%.
Screening COc1ccc(CN=C(C#N)C2=C(O)c3ccccc3C2=O)cc1 returned Six1-Eya2 inh -6.9, HP1b binding inh 27.9%, BAZ2B inh -37.0%, G9a inh 35.5µM* and JMJD2A Tudor inh inconclusive.
Screening Cc1cccc(C)c1-n1ncc(C(=O)NCCCN2CCC(C)CC2)c1C1CCN(C(=O)OC(C)(C)C)CC1 returned HP1b binding inh 14.3%, BAZ2B inh 8.1%[57.1 µM], G9a inh 4.4%[59 µM] and JMJD2A Tudor inh -4.9%.
Screening Fc1ccc(-n2c(=S)[nH]c3cccnc32)cc1 returned Six1-Eya2 inh 0.5, HP1b binding inh 70.8µM*, BAZ2B inh 4.6%, CtBP-E1A blk 11.9 and JMJD2A Tudor inh 15.8µM*.
Screening Cc1ccc(/C=C/C(=O)N2CCN(S(=O)(=O)c3cccs3)CC2)o1 returned Six1-Eya2 inh 0.2, HP1b binding inh -11.2%, BAZ2B inh -36.2%, CtBP-E1A blk 6.2, G9a inh 7.94µM* and JMJD2A Tudor inh -34.4%.
`O=[N+]([O-])c1ccc(/C([O-])=C(/C(=S)Nc2ccccc2F)[n+]2ccccc2)cc1` gave Six1-Eya2 inh 14.7, HP1b binding inh -6.4%[57 µM], BAZ2B inh -35.4%, CtBP-E1A blk -6.0, G9a inh 50.1µM* and JMJD2A Tudor inh -25.8%.
COc1ccccc1CCNC(=O)Cn1c(=O)oc2ccccc21 was read as Six1-Eya2 inh 4.1, HP1b binding inh 12.9%, BAZ2B inh 79.4µM*, CtBP-E1A blk -3.3, G9a inh 39.8µM* and JMJD2A Tudor inh -16.4%.
Screening COc1cc2c(C#N)c(N3CCCC3)nc(N)c2c(N)n1 returned Six1-Eya2 inh -22.2, HP1b binding inh 39.2%, BAZ2B inh 15.1%, CtBP-E1A blk -73.2*!, G9a inh 11.2% and JMJD2A Tudor inh -30.2%.
`CCc1ccc(S(=O)(=O)c2c[nH]c3cc(OC)c(OC)cc3c2=O)cc1` gave HP1b binding inh 36.5%, BAZ2B inh 1.2%, G9a inh 2.8%[59 µM] and JMJD2A Tudor inh -3.6%.
